Reference: PubChem BioAssay (NCI)
The panel holds about 83,000 compounds, 20% with a hit somewhere; the sample as a whole holds those more often.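 A percent growth of 40 corresponds to 60% growth inhibition; 0 means no net growth; -100 means all cells died. Active threshold: below 10.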 A number with no mark means an inactive call. The source made the active and inactive calls.

How the values were obtained:
Assay in all cases: NCI-60 one-dose screen, 48 h (100 = growth as untreated, 0 = no growth, -100 = all killed)
Settings in all cases: 10 µM
HOP-92 NSCLC = system: HOP-92 NSCLC
COLO 205 colon = system: COLO 205 colon
MDA-MB-231 breast = system: MDA-MB-231 breast
RXF 393 renal = system: RXF 393 renal
SK-MEL-5 melanoma = system: SK-MEL-5 melanoma
OVCAR-4 ovarian = system: OVCAR-4 ovarian
HS 578T breast = system: HS 578T breast
NCI/ADR-RES ovarian = system: NCI/ADR-RES ovarian
T-47D breast = system: T-47D breast
BT-549 breast = system: BT-549 breast
MDA-MB-435 melanoma = system: MDA-MB-435 melanoma
SW-620 colon = system: SW-620 colon
MCF7 breast = system: MCF7 breast
HCC-2998 colon = system: HCC-2998 colon
KM12 colon = system: KM12 colon
CCRF-CEM leukemia = system: CCRF-CEM leukemia
LOX IMVI melanoma = system: LOX IMVI melanoma
HCT-116 colon = system: HCT-116 colon

Row | SMILES | growth (HOP-92 NSCLC) | growth (COLO 205 colon) | growth (MDA-MB-231 breast) | growth (RXF 393 renal) | growth (SK-MEL-5 melanoma) | growth (OVCAR-4 ovarian) | growth (HS 578T breast) | growth (NCI/ADR-RES ovarian) | growth (T-47D breast) | growth (BT-549 breast) | growth (MDA-MB-435 melanoma) | growth (SW-620 colon) | growth (MCF7 breast) | growth (HCC-2998 colon) | growth (KM12 colon) | growth (CCRF-CEM leukemia) | growth (LOX IMVI melanoma) | growth (HCT-116 colon)
1 | Cn1cc(-c2cc(N)n3nc(-c4cn(C)c5ccccc45)cc3n2)c2cc(F)ccc21 | -78.4% (active) | -82.3% (active) | -56% (active) | -76.3% (active) | -87.9% (active) | -38.2% (active) | -24.1% (active) | -21.1% (active) | -50.1% (active) | -69.9% (active) | -81.1% (active) | -54.4% (active) | -56.2% (active) | -80.5% (active) | -69.1% (active) |  |  | 
2 | COc1ccc2[nH]cc(-c3nc(N)nnc3-c3cn(C)c4ncc(Br)cc34)c2c1 | -2.43% (active) |  | 21% | -14% (active) |  | 37.4% | 28.2% | 12.5% | 48.5% | -38.5% (active) | -38.8% (active) | 17.8% | 4.79% (active) | 11.8% | 5.71% (active) | 1.4% (active) |  | 
3 | O=C(c1ccccc1)c1ccc2nc(-c3ccccc3Br)[nH]c2c1 | -90.6% (active) |  | -8.52% (active) | -90.4% (active) | -97.6% (active) | -54.8% (active) | 29% | 0.18% (active) | -59.3% (active) | -76.4% (active) | -21% (active) | -17.9% (active) | -6.39% (active) | -96.3% (active) |  |  | -94.6% (active) | 
4 | CC1[C@H]2[C@H](C[C@H]3[C@@H]4CC=C5c6sc(Nc7cccc(Cl)n7)nc6CC[C@]5(C)[C@H]4CC[C@@]32C)O[C@]12CC[C@@H](C)CO2 (stereo not given in full) | 99.6% |  | 82.4% | 123% |  | 104% | 106% | 94% | 68% | 83.5% | 75.8% | 104% | -66.6% (active) | 102% |  | 66.6% |  | 76.3%
5 | C#C[C@]1(O)CC[C@H]2[C@@H]3CC=C4c5sc(Nc6ccc(C(F)(F)F)cn6)nc5CC[C@]4(C)[C@H]3CC[C@@]21C | -7.64% (active) | -87% (active) | -34.2% (active) | -37.9% (active) |  | 20% | -6.11% (active) | -19.9% (active) | 8.97% (active) | -50% (active) | 1.17% (active) | -32.8% (active) | -28.7% (active) | 4.01% (active) |  |  | -98.5% (active) | 
6 | Cn1cc(-c2cc3nc(-c4c[nH]c5ccccc45)cc(N)n3n2)c2cc(Cl)ccc21 | -81% (active) |  | -69.4% (active) | -82.7% (active) |  | -73.8% (active) | -22.2% (active) | -48.5% (active) | -85.5% (active) | -90.4% (active) | -93.1% (active) | -61% (active) | -85.9% (active) | -84.1% (active) | -82.2% (active) |  |  | -84.6% (active)
7 | Cn1cc(-c2nnc(N)nc2-c2c[nH]c3ccc(F)cc23)c2cc(Br)cnc21 | 26.4% |  | 56.1% | 38.7% |  | 59.6% | 52% | 68.1% | 44.1% | 51.1% | 67.2% | 68.5% | 27.7% | 72.8% | 61.5% |  |  | 59.2%
8 | COc1cc(-c2nc3ccc(C)cc3[nH]2)ccc1OCc1nnc(-c2ccccc2Br)o1 | 84.3% | 72.8% | 69.7% | 1.93% (active) |  | 80.7% | 62.2% | 75% | 28% | 55.7% | 85.4% | 91.9% | 44.4% | 77.2% |  |  |  | 
9 | O=C(c1ccc(F)cc1)C(c1c[nH]c2ccccc12)c1c[nH]c2ccccc12 | 90.5% | 97.7% | 58.8% | 40.3% | 89.8% | 55.9% | 86.1% | 54.7% | 63.9% | 71.4% | 58.4% | 5.23% (active) | 15.2% | 82.9% |  | 3.4% (active) |  | 
10 | C#CCOc1cc(N(CC)CC)ccc1C(C(=O)NC(C)(C)C)N(C(=O)C1CCc2cc(F)ccc2O1)c1ccc(F)cc1F (stereo not given) | 30.5% | 25.8% | 55.4% | 64.6% |  | 43.7% | 70.6% | 53.1% | 37.4% | 31.1% | 40.6% | 53.7% | 17.5% | 78.1% |  |  |  | 
11 | COc1ccc(OC)c(-n2cc(C#N)c(N)c2C(=O)c2ccc(Cl)cc2Cl)c1 | 91.6% |  | 64.2% | 55.5% |  | 86.2% | 38.6% | 30.4% | 42.6% | 48.3% | -37.1% (active) | 26.8% | 16.1% | 64.8% | 27.4% |  |  | 29.4%
12 | Cc1ccc(S(=O)(=O)N2CCN(S(=O)(=O)c3oc(-c4ccccc4)nc3C#N)CC2)cc1 | 93% | 92.3% | 100% | 87.6% | 63.7% | 71.8% | 95.2% | 83% | 60.8% | 76.1% | 77.6% | 90% | 47.6% | 106% |  |  | 8.41% (active) | 84.6%
13 | C#C[C@]1(O)CC[C@H]2[C@@H]3CC=C4c5sc(Nc6cc(C)cc(C)n6)nc5CC[C@]4(C)[C@H]3CC[C@@]21C | -22.2% (active) |  | -44.9% (active) | -40% (active) |  | 25.6% | -20.5% (active) | 0.407% (active) | -35.6% (active) | -50.4% (active) | -6.28% (active) | -86.9% (active) | -89.7% (active) | 1.37% (active) |  | 5% (active) |  | -56.1% (active)
14 | O=C(c1ccc(Cl)cc1)C(c1c[nH]c2ccccc12)c1c[nH]c2ccccc12 | -15.7% (active) |  | 3.98% (active) | -82.1% (active) | -58.3% (active) | 7.15% (active) | 27.2% | 11% | -30.6% (active) | -38.2% (active) | -68.6% (active) | -52.6% (active) | -69.3% (active) | -89.6% (active) | -5.68% (active) | 2.45% (active) | -85.1% (active) | 
15 | Cc1ccc(-c2nc(C#N)c(S(=O)(=O)N3CCN(S(C)(=O)=O)CC3)o2)cc1 | 63.7% |  | 77.6% | -35.2% (active) | 55.2% | 48.1% | 100% | 57.6% | -52.4% (active) | 58% | 57.9% | -71.8% (active) | 5.73% (active) | 92.9% |  | 7.57% (active) |  | 
16 | Nc1nnc(-c2c[nH]c3ncc(Br)cc23)c(-c2c[nH]c3ccc(Br)cc23)n1 | 28.4% |  | 65% | -14.7% (active) | 9.81% (active) | 47.7% | 24.7% | 52.9% | 37.4% | 6.94% (active) | 22.4% | 20.2% | 15.7% | 75.7% |  |  |  | 
17 | C#C[C@]1(O)CC[C@H]2[C@@H]3CC=C4c5sc(Nc6ccc(N(C)C)cc6)nc5CC[C@]4(C)[C@H]3CC[C@@]21C | 9.62% (active) |  | -10.7% (active) | -51.3% (active) |  | 36.1% | -7.74% (active) | 9.68% (active) | 28.6% | -58.8% (active) | 5.17% (active) | 4.36% (active) | -36.2% (active) | 33.4% |  |  | -80.3% (active) | 
18 | COc1cc(C2CC(c3ccccc3)=Nc3c(N)nc(N)nc3N2)ccc1Oc1nc(NCCO)nc(N2CCOCC2)n1 (stereo not given) | 86.3% |  | 97.1% | 95.7% | 98.7% | 105% | 78.9% | 109% | 90% | 92.6% | 102% | 107% | 83% | 115% |  |  | 107% | 
19 | COc1ccc(Cn2cc(C#N)c(N)c2C(C)=O)c(OC)c1 | 85.7% |  | 101% | 107% | 99.1% | 110% | 111% | 102% | 106% | 107% | 108% | 106% | 101% | 106% | 106% |  | 99.6% | 
20 | CCOC(=O)C1=C(N)N(c2ccc(C)cc2)C2=C(C(=O)CC(C)(C)C2)C1c1ccccc1Br (stereo not given) | 71.6% | 62.7% | 93.4% | 86.5% | 77.4% | 83.2% | 99.5% | 95.7% | 69.6% | 93.9% | 82.6% | 46% | 56.6% | 89.4% |  | 39.5% | 88.8% | 
